Measured values: the supplement of paper PMC4466140

Key:
Assay in all cases: SPOT peptide array binding signal intensity (averaged, normalized) (arbitrary units (background-subtracted, floor 0; scale differs between SH3 domains)); higher = stronger binding of the SH3 domain to the peptide
[1] = target: CaNbp2
Procedure, shortened: (§1)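 Spot intensities were captured after detection with anti-GST antibody, an HRP-linked anti-mouse secondary and luminol, and quantified with Genespotter. The probes were GST-fused SH3 domains from four yeast species, produced in E. coli BL21(DE3), purified on glutathione Sepharose and incubated at 10 μg/ml overnight at 4°C on cellulose-bound synthetic 15-mer peptides with cysteines replaced by serines. Binding signal is the normalized, background-subtracted spot intensity averaged over replicates, and its arbitrary units differ between domains.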

[2] = target: CaRvs167
Procedure, shortened: as §1

[3] = target: CaRvs167-3
Procedure, shortened: as §1

[4] = target: CaSho1
Procedure, shortened: as §1

[5] = target: CaSla1-D1-D2
Procedure, shortened: as §1

[6] = target: CaSla1-D3
Procedure, shortened: as §1

[7] = target: ScAbp1
Procedure, shortened: as §1

[8] = target: ScBbc1
Procedure, shortened: as §1

[9] = target: ScBem1-D1
Procedure, shortened: as §1

[10] = target: ScBzz1-D1
Procedure, shortened: as §1

[11] = target: ScBzz1-D2
Procedure, shortened: as §1

[12] = target: ScCyk3
Procedure, shortened: as §1

[13] = target: ScFus1
Procedure, shortened: as §1

[14] = target: ScHof1
Procedure, shortened: as §1

[15] = target: ScHse1
Procedure, shortened: as §1

[16] = target: ScLsb1
Procedure, shortened: as §1

[17] = target: ScLsb2
Procedure, shortened: as §1

[18] = target: ScLsb3
Procedure, shortened: as §1

[19] = target: ScLsb4
Procedure, shortened: as §1

[20] = target: ScMyo3
Procedure, shortened: as §1

[21] = target: ScMyo5
Procedure, shortened: as §1

[22] = target: ScNbp2
Procedure, shortened: as §1

[23] = target: ScPex13
Procedure, shortened: as §1

[24] = target: ScRvs167
Procedure, shortened: as §1

[25] = target: ScSho1
Procedure, shortened: as §1

[26] = target: ScSla1-D1-D2
Procedure, shortened: as §1

[27] = target: ScSla1-D3
Procedure, shortened: as §1

[28] = target: SpAbp1-D1
Procedure, shortened: as §1

[29] = target: SpBbc1
Procedure, shortened: as §1

[30] = target: SpBzz1-D1
Procedure, shortened: as §1

[31] = target: SpBzz1-D2
Procedure, shortened: as §1

[32] = target: SpCyk3
Procedure, shortened: as §1

[33] = target: SpHof1
Procedure, shortened: as §1

[34] = target: SpHof1-2
Procedure, shortened: as §1

[35] = target: SpHof1-3
Procedure, shortened: as §1

[36] = target: SpHse1
Procedure, shortened: as §1

[37] = target: SpLsb1
Procedure, shortened: as §1

[38] = target: SpLsb4
Procedure, shortened: as §1

[39] = target: SpMyo1
Procedure, shortened: as §1

[40] = target: SpNbp2
Procedure, shortened: as §1

[41] = target: SpPex13
Procedure, shortened: as §1

[42] = target: SpRvs167
Procedure, shortened: as §1

[43] = target: SpSla1-D1-D2
Procedure, shortened: as §1

[44] = target: SpSla1-D3
Procedure, shortened: as §1

B1: unnamed (peptide)
chain: RVRKTHVPASKRPSG
[1]
  SPOT peptide array binding signal intensity: 216
[2]
  SPOT peptide array binding signal intensity: 1
[3]
  SPOT peptide array binding signal intensity: 7.25
[4]
  SPOT peptide array binding signal intensity: 89
[5]
  SPOT peptide array binding signal intensity: 112
[6]
  SPOT peptide array binding signal intensity: ≤ 0
[7]
  SPOT peptide array binding signal intensity: 15.5
[8]
  SPOT peptide array binding signal intensity: 15.5
[9]
  SPOT peptide array binding signal intensity: 51
[10]
  SPOT peptide array binding signal intensity: 7.5
[11]
  SPOT peptide array binding signal intensity: ≤ 0
[12]
  SPOT peptide array binding signal intensity: 51
[13]
  SPOT peptide array binding signal intensity: 117
[14]
  SPOT peptide array binding signal intensity: 1
[15]
  SPOT peptide array binding signal intensity: 469
[16]
  SPOT peptide array binding signal intensity: 4.5
[17]
  SPOT peptide array binding signal intensity: 7
[18]
  SPOT peptide array binding signal intensity: 420
[19]
  SPOT peptide array binding signal intensity: 5
[20]
  SPOT peptide array binding signal intensity: 2
[21]
  SPOT peptide array binding signal intensity: 1.5
[22]
  SPOT peptide array binding signal intensity: 91.5
[23]
  SPOT peptide array binding signal intensity: ≤ 0
[24]
  SPOT peptide array binding signal intensity: 2.17
[25]
  SPOT peptide array binding signal intensity: 230
[26]
  SPOT peptide array binding signal intensity: 510
[27]
  SPOT peptide array binding signal intensity: 8.5
[28]
  SPOT peptide array binding signal intensity: 249
[29]
  SPOT peptide array binding signal intensity: ≤ 0
[30]
  SPOT peptide array binding signal intensity: 41
[31]
  SPOT peptide array binding signal intensity: ≤ 0
[32]
  SPOT peptide array binding signal intensity: ≤ 0
[33]
  SPOT peptide array binding signal intensity: 89.5
[34]
  SPOT peptide array binding signal intensity: ≤ 0
[35]
  SPOT peptide array binding signal intensity: 247
[36]
  SPOT peptide array binding signal intensity: 112
[37]
  SPOT peptide array binding signal intensity: 3.75
[38]
  SPOT peptide array binding signal intensity: 224
[39]
  SPOT peptide array binding signal intensity: 4.25
[40]
  SPOT peptide array binding signal intensity: 78
[41]
  SPOT peptide array binding signal intensity: 2
[42]
  SPOT peptide array binding signal intensity: 1.17
[43]
  SPOT peptide array binding signal intensity: 4
[44]
  SPOT peptide array binding signal intensity: ≤ 0
